PubChem BioAssay (NCI)
Values joined by “and” are separate entries in the source; they are usually repeats but may differ in a detail not shown here. Equal values may be shown once. The panel holds about 79,000 compounds, 15% with a hit somewhere; the sample as a whole holds those more often. A number with no mark means an inactive call. Active and inactive are the calls of the source. Cut-off read from the data, not from the text of the source: active = growth inhibition above about 70%; inactive = the rest.

Assays:
[1] = NCI Yeast Anticancer Drug Screen. Data for the rad50 strain (AID 155);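 note: 0% = growth of vehicle-only cultures of the same strain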; conditions: S. cerevisiae rad50 strain growth inhibition, stronger effect = higher value
Summary of the method: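 Growth of the mutant yeast was measured after compound exposure and referenced to vehicle-treated cultures.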

[2] = NCI Yeast Anticancer Drug Screen. Data for the mec2-1 strain (AID 157); conditions: S. cerevisiae mec2-1 strain, stronger effect = higher value
Summary of the method: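 mec2-1 yeast strain, carrying an alteration in DNA damage repair or cell cycle control, was exposed to compounds; growth inhibition was measured relative to vehicle-treated controls.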

[3] = NCI Yeast Anticancer Drug Screen. Data for the sgs1 mgt1 strain (AID 161);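 note: 0% = growth of cultures given vehicle only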; conditions: S. cerevisiae sgs1 mgt1 strain, stronger effect = higher value
Summary of the method: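 Yeast cells carrying a defined DNA-repair defect were exposed to test compounds. Growth inhibition was measured relative to vehicle-treated controls.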

[4] = NCI Yeast Anticancer Drug Screen. Data for the cln2 rad14 strain (AID 165);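 note: 0% = growth equal to vehicle treated cultures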; conditions: S. cerevisiae cln2 rad14 strain, stronger effect = higher value
Summary of the method: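 Yeast carrying cln2 and rad14 alterations (cell cycle control and DNA damage repair) were exposed to compounds. Growth inhibition was measured against vehicle-treated controls.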

[5] = NCI Yeast Anticancer Drug Screen. Data for the bub3 strain (AID 167); conditions: S. cerevisiae bub3 mutant strain, stronger effect = higher value
Summary of the method: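 Whole-cell yeast assay. The mutant strain was incubated with compounds, and growth inhibition was determined by comparison with vehicle-treated cells.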

[6] = NCI Yeast Anticancer Drug Screen. Data for the mlh1 rad18 strain (AID 175); conditions: S. cerevisiae mlh1 rad18 strain growth inhibition, stronger effect = higher value
Summary of the method: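 Growth inhibition of the yeast strain was measured after compound exposure and expressed relative to vehicle-treated controls. The strain carries defined defects in DNA damage repair.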

[7] = at 5.0 µM (retest, dose inferred, filed as 0.5)
[8] = at 50.0 µM (retest, dose inferred, filed as 5.0)

Structure (SMILES)	growth inhibition [1, 7]	growth inhibition [1, 8]	growth inhibition ([1]; at 50.0 µM)	growth inhibition [2, 7]	growth inhibition [2, 8]	growth inhibition ([2]; at 50.0 µM)	growth inhibition [3, 7]	growth inhibition [3, 8]	growth inhibition ([3]; at 50.0 µM)	growth inhibition [4, 7]	growth inhibition [4, 8]	growth inhibition ([4]; at 50.0 µM)	growth inhibition [5, 7]	growth inhibition [5, 8]	growth inhibition ([5]; at 50.0 µM)	growth inhibition [6, 7]	growth inhibition [6, 8]	growth inhibition ([6]; at 50.0 µM)
FC1(F)C(Cl)=[C]([Hg][C]2=C(Cl)C(F)(F)C(F)(F)C(F)(F)C2(F)F)C(F)(F)C(F)(F)C1(F)F	45%	98% (active)	98.6% (active)	66%	99% (active)	51.1%	58%	99% (active)	99.7% (active)	57%	99% (active)	19.9%	69%	99% (active)	75% (active)	57%	99% (active)	50.6%
Cc1oc2c([N+](=O)[O-])cccc2c1[N+](=O)[O-]	98% (active)	98% (active)	99.5% (active)	99% (active)	99% (active)	99.8% (active)	99% (active)	98% (active)	99.6% (active)	98% (active)	98% (active)	98.8% (active)	99% (active)	99% (active)	52.2%	98% (active)	98% (active)	99.7% (active)
CC(=O)OC1C(=O)OCC23CCC4(C)OC4C2OC2CC(OC(=O)/C=C/C=C/C(=O)OCCC1C)C3(C)C21CO1 (centres undefined)	99% (active)	99% (active)	92.6% (active)	100% (active)	100% (active)	93.8% (active)	99% (active)	99% (active)	93.8% (active)	98% (active)	98% (active)	92.5% (active)	99% (active)	98% (active)	92.6% (active)	100% (active)	99% (active)	92.3% (active)
O=C(COc1ccc(Cl)c(Cl)c1)N(Cc1ccccc1)Cc1ccc[n+](Cc2ccc(S(=O)(=O)F)cc2)c1	4%	99% (active)	43.5%	-59%	100% (active)	51.9%	1%	100% (active)	53.6%	5%	98% (active)	56.9%	3%	99% (active)	52.5%	4%	99% (active)	59.4%
CC[CH2][Sn]([Br])([Br])[CH2]CC	29%	91% (active)	83.2% (active)	21%	95% (active)	87.2% (active)	35%	95% (active)	87.1% (active)	26%	87% (active)	85.2% (active)	31%	96% (active)	83.2% (active)	33%	93% (active)	87.1% (active)
S=P(S)(Oc1ccccc1)Oc1ccccc1	-10%	25%	56%	-18%	18%	77.7% (active)	1%	17%	40.4%	-11%	20%	92.9% (active)	-4%	38%	75.2% (active)	-12%	10%	90.2% (active)
O=[N+]([O-])c1ccccc1	11%	75% (active)	79.2% (active)	3%	10%	-0.5%	3%	17%	27.1%	4%	4%	35.5%	2%	12%	13.3%	6%	19%	39.2%
Cc1cccc2cc3ccccc3cc12	29%	99% (active)	95.3% (active)	50%	99% (active)	97% (active)	43%	99% (active)	85.9% (active)	58%	99% (active)	91.1% (active)	68%	99% (active)	95.7% (active)	70% (active)	99% (active)	96.9% (active)
COC12[C@@H]3N[C@@H]3CN1C1=C(C(=O)C(NCCSSCCNC3=C(C)C(=O)C4=C(C3=O)C(COC(N)=O)[C@]3(OC)C5N[C@@H]5CN43)=C(C)C1=O)[C@@H]2COC(N)=O (some centres undefined)	35%	73% (active)	63.1%	18%	82% (active)	49%	41%	74% (active)	3.55%	19%	53%	39.4%	17%	52%	-8.85%	54%	93% (active)	79% (active)
[N-]=[N+]=NS(=O)(=O)c1cccc([N+](=O)[O-])c1	8%	100% (active)	80.2% (active)	-17%	100% (active)	87.1% (active)	-34%	99% (active)	89.1% (active)	8%	99% (active)	90.8% (active)	-24%	100% (active)	90.8% (active)	-5%	100% (active)	92.7% (active)
[Se]C(=NCc1ccccc1)NCc1ccccc1	29%	61%	93.3% (active)	4%	15%	6.1%	2%	19%	19.2%	-1%	-7%	-102%	3%	18%	46.2%	8%	29%	52.4%
Cc1cc[n+](C2=C(Nc3ccc(Cl)cc3Cl)C(=O)c3ccccc3C2=O)cc1	41%	90% (active)	92.3% (active)	-1%	58%	61.5%	1%	59%	66.4%	4%	39%	40.2%	5%	78% (active)	61.1%	4%	58%	81% (active)
S=P(Nc1ccccc1)(Oc1ccccc1)c1ccccc1 (centres undefined)	-1%	90% (active)	93.8% (active)	5%	91% (active)	94.5% (active)	3%	90% (active)	93.3% (active)	-1%	87% (active)	91% (active)	1%	88% (active)	92.4% (active)	6%	88% (active)	92.7% (active)
COC(=O)CC1(C(=O)O)CC2(Cl)C(Cl)=C(Cl)C1(Cl)C2(Cl)Cl (centres undefined)	4%	30%	65.9%	10%	52%	47.4%	6%	49%	75% (active)	17%	56%	83.5% (active)	1%	41%	36.8%	7%	57%	61.4%
CC[C@](C)(O)C(=O)O[C@H]1C(=O)O[C@@H]2C[C@H]3C(C)=CC(=O)[C@@H](O)[C@]3(C)[C@H]3[C@@]4(O)OC[C@]32[C@@H]1[C@@H](C)[C@H]4O	17%	94% (active)	68%	21%	90% (active)	46.6%	14%	91% (active)	61.8%	33%	97% (active)	71.6% (active)	6%	97% (active)	70.3% (active)	9%	94% (active)	74.3% (active)
C[Si]1(C)CCCCC2(C1)C(=O)NC(=O)NC2=O	0%	17%	16.4%	4%	20%	2.6%	-1%	58%	51%	-3%	5%	16.5%	-5%	13%	10.8%	-17%	3%	8.5%
O=c1oc2ccccc2c(O)c1C1c2c(c3ccccc3oc2=O)Oc2c1c(=O)oc1ccccc21	9%	96% (active)	85% (active)	2%	97% (active)	91.2% (active)	2%	97% (active)	88.5% (active)	12%	97% (active)	87.3% (active)	9%	97% (active)	84.9% (active)	10%	97% (active)	92% (active)
CC(C)C1=CC23CCC4C(C)(C(=O)O)CCCC4(C)C2CC1OO3 (centres undefined)	37%	91% (active)	98.2% (active) and 98.8% (active)	10%	94% (active)	93.1% (active) and 98.8% (active)	17%	84% (active)	98.2% (active) and 98.9% (active)	1%	78% (active)	97% (active) and 90.4% (active)	-3%	80% (active)	98% (active) and 99.5% (active)	27%	89% (active)	98.5% (active) and 95.2% (active)
